High-throughput results from PubChem.
The list is not random: actives were taken first. Their share in the collection is about 9.5%.
Pf growth 96h: P. falciparum growth inhibition at 96 hours; P. falciparum luciferase reporter growth, 96 h; Potency, µM (top dose mostly 28.7 µM), hits mostly inhibitors; 6.9% of 320,000 active; AID 504834
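Infected RBCs, 2% Hct / 0.05% parasitemia final; luciferase-reporter P. falciparum; cpd 96 h, 37 C, 5% CO2; luciferase detection reagent; luminescence.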
SARS PLpro yeast-1: inhibitors of SARS-CoV papain-like protease in yeast; 0.19% of 330,000 active; Potency, µM (doses to about 32.9 µM), most hits filed as activators; S. cerevisiae expressing SARS-CoV PLpro, growth rescue; AID 485353; calls by dose curve; further: nearly all actives have a fitted effect of over 55% in size
RE007 growth inh: less growth of the S. pombe RE007 Vpr strain | S. pombe RE007 Vpr strain, BacTiter-Glo ATP luminescence, 24 h | Potency, µM (titrated, usually from 92.2 µM), hits mostly inhibitors | 0.21% of 360,000 active | AID 651644; active means well fitted falling curve with a large enough effect; inconclusive means small, poorly fitted or top-dose-only effect; inactive means no such curve, though single readings can be large or run the other way; further: nearly all actives have a fitted effect of over 50% in size
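Fission yeast RE007 carrying one integrated HIV-1 vpr copy, seeded at OD 0.01 in PMG+AL medium with 23 nL pinned compound. Grown 24 h at 30 degrees; viability read by BacTiter-Glo luminescence after 5 min.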
Pf growth 48h: P. falciparum growth inhibition at 48 hours (one generation); AID 504832; P. falciparum luciferase growth in erythrocytes, 48 h; 5.9% of 310,000 active; Potency, µM (titrated, usually from 28.7 µM), usual class: inhibitors
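A one-generation exposure of luciferase-tagged malaria parasites in RPMI 1640/Albumax erythrocyte culture, 37 C and 5% CO2. Inhibition is inferred from decreased luminescence after adding detection reagent.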
NS1 function inh: blocks influenza NS1 protein function; Potency, µM (doses to about 46.1 µM); AID 2326; 0.4% of 270,000 active; calls by dose curve; further: actives are rising curves; nearly all actives have a fitted effect of over 50% in size
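Read-out: OD600 growth recovery of NS1-expressing budding yeast. Cells grown overnight at 30C in -URA glucose medium, washed, resuspended and diluted 1:100 in 2% galactose assay medium, pH 6.0. Same strain lacking NS1 served as positive control.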
SARS PLpro yeast-2: Inhibits SARS-CoV PLP in yeast, hit validation. shares compounds with SARS PLpro yeast-1. yeast expressing SARS-CoV PLpro, growth phenotype rescue. calls only. 19% of 1,000 active. AID 652038; call rule not given here
A number is an active result. Unless noted, the call rests on the fitted dose curve; in most records, active means well fitted inhibition curve with a large enough effect; inconclusive means small, poorly fitted or top-dose-only effect, or another doubt; inactive means no such curve, though single readings can be large or run the other way.

For O=C(N/N=C/c1cc(Cl)ccc1O)C(=O)Nc1ccccc1OC(F)(F)C(F)F the results were Pf growth 96h inactive, SARS PLpro yeast-1 2µM, RE007 growth inh inactive, Pf growth 48h inconclusive, NS1 function inh inactive and SARS PLpro yeast-2 inactive.
CCN(CC)CCNC(=O)c1cn(CC)c2cc(N3CCN(C)CC3)c(F)cc2c1=O was read as Pf growth 96h inactive, SARS PLpro yeast-1 inactive, RE007 growth inh inactive, Pf growth 48h inconclusive and NS1 function inh inactive.
For O=C(NCC(=O)N(c1cccnc1)C(C(=O)NC1CCCC1)c1cccs1)c1ccco1 (stereo not drawn) the results were Pf growth 96h inconclusive, SARS PLpro yeast-1 inactive, RE007 growth inh inactive, Pf growth 48h inconclusive and NS1 function inh inactive.
For O=C(NCc1ccc(Cl)cc1)c1noc2c1CCCC2 the results were Pf growth 96h inconclusive, SARS PLpro yeast-1 inactive, RE007 growth inh inconclusive, Pf growth 48h inactive and NS1 function inh inactive.
For CCOc1ccc(S(=O)(=O)N2CCCCC2)cc1NC(=O)Cc1ccc(OC)cc1 the results were RE007 growth inh inactive.
O=C(CCN1CCOCC1)NC1CCCN(Cc2ccccc2F)C1 (stereo not drawn) was read as Pf growth 96h inactive, SARS PLpro yeast-1 inconclusive, RE007 growth inh inactive, Pf growth 48h inactive, NS1 function inh inactive and SARS PLpro yeast-2 inactive.
For O=c1cc(CN2CCN(c3ccccc3)CC2)c2ccccc2o1 the results were RE007 growth inh inactive.
`O=C(Nc1ccc(N2CCCCC2)cc1)c1ccc([N+](=O)[O-])o1` gave Pf growth 96h inconclusive, SARS PLpro yeast-1 inactive, RE007 growth inh inconclusive, Pf growth 48h inactive and NS1 function inh inactive.
Screening CCCn1c(NC(=O)c2cccc(C)c2C)nc2ccccc21 returned Pf growth 96h 8.28µM, SARS PLpro yeast-1 inconclusive, RE007 growth inh inconclusive, NS1 function inh inactive and SARS PLpro yeast-2 inactive.
Cc1cnccc1CNC(=O)CC1C(=O)NCCN1CC(C)(C)C (stereo not drawn) was read as Pf growth 96h inactive, SARS PLpro yeast-1 inactive, RE007 growth inh inactive, Pf growth 48h inconclusive and NS1 function inh inactive.
For Cc1cn(CC(=O)NCCN2CCOCC2)c(=O)[nH]c1=O the results were RE007 growth inh inactive.
`CN(C)S(=O)(=O)c1ccc(-c2csc(N/N=C/c3ccco3)n2)cc1` gave Pf growth 96h inactive, SARS PLpro yeast-1 inactive, RE007 growth inh inactive, Pf growth 48h inconclusive and NS1 function inh inactive.
`COc1ccccc1Nc1nc(N)nc(CSC(=S)N2CCC(C)CC2)n1` gave Pf growth 96h inconclusive, SARS PLpro yeast-1 15.8µM, RE007 growth inh inactive, Pf growth 48h inconclusive, NS1 function inh inconclusive and SARS PLpro yeast-2 inactive.
`Cc1ccc(S(=O)(=O)NCC(=O)NCC(=O)NCCc2ccc(Cl)cc2)cc1C` gave RE007 growth inh inactive.
`CC(=NCc1cccnc1)c1c(O)n(-c2ccccc2C)c(=O)[nH]c1=O` gave Pf growth 96h inactive, SARS PLpro yeast-1 3.5µM, RE007 growth inh inactive, NS1 function inh inactive and SARS PLpro yeast-2 inactive.
`O=C(NC1CCCc2ccccc21)C1CCN(c2c(N3CCCC3)c(=O)c2=O)CC1` (stereo not drawn) gave NS1 function inh inactive.
Screening Cc1ccc(CNC(=O)c2cc(Cl)cc(Cl)c2)n1C returned Pf growth 96h inactive, SARS PLpro yeast-1 inactive, RE007 growth inh inactive, Pf growth 48h inactive and NS1 function inh inactive.
For CC(C)(C)c1ccc(OCC(O)CN2CCOCC2)cc1 (stereo not drawn) the results were RE007 growth inh inactive.
CC(NC(=S)NCc1ccccc1)C12CC3CC(CC(C3)C1)C2 (stereo not drawn) was read as Pf growth 96h inactive, SARS PLpro yeast-1 inactive, RE007 growth inh inactive, Pf growth 48h inconclusive and NS1 function inh inactive.
For COc1cccc(-n2nnc3c(=O)n(CC(=O)OCc4ccccc4)cnc32)c1 the results were Pf growth 96h 0.17µM, SARS PLpro yeast-1 inconclusive, RE007 growth inh inactive, Pf growth 48h inactive, NS1 function inh inactive and SARS PLpro yeast-2 inactive.
Screening O=C1C(c2ccccc2)=C(N2CC2)c2ccccc21 returned Pf growth 96h 3.7µM, SARS PLpro yeast-1 inconclusive, RE007 growth inh inconclusive, Pf growth 48h 5.9µM, NS1 function inh inactive and SARS PLpro yeast-2 inactive.
`COc1ccc(S(=O)(=O)Nc2cccc3c2O[C@H](CN(C)C(=O)Nc2ccc(C(F)(F)F)cc2)[C@@H](C)CN([C@H](C)CO)C3=O)cc1` gave SARS PLpro yeast-1 inactive and RE007 growth inh inactive.
Screening CCCCC(=O)NC(c1ccc(N(CC)CC)cc1)c1ccc2cccnc2c1O (stereo not drawn) returned Pf growth 96h inactive, SARS PLpro yeast-1 3.98µM, RE007 growth inh inactive, Pf growth 48h inconclusive, NS1 function inh inactive and SARS PLpro yeast-2 inconclusive.
`O=C(NCC(c1cccnc1)N1CCN(c2ccccc2F)CC1)C1CCCCC1` (stereo not drawn) gave Pf growth 96h inactive, SARS PLpro yeast-1 inconclusive, RE007 growth inh inactive, NS1 function inh inactive and SARS PLpro yeast-2 inactive.
For COc1cc2c(cc1OC)C(c1ccccc1)N(C(=O)c1ccccc1)CC2 (stereo not drawn) the results were Pf growth 96h inactive, SARS PLpro yeast-1 inactive, RE007 growth inh inactive, Pf growth 48h inconclusive and NS1 function inh inactive.
Screening Cc1cc([N+](=O)[O-])nn1Cc1ccc(C(=O)N/N=C/c2ccc(O)cc2O)cc1 returned Pf growth 96h inactive, SARS PLpro yeast-1 3.16µM, RE007 growth inh inactive, Pf growth 48h inconclusive, NS1 function inh inactive and SARS PLpro yeast-2 inconclusive.
`COc1cccc(CNC(=O)CN2c3cccc4cccc(c34)S2(=O)=O)c1` gave Pf growth 96h inactive, SARS PLpro yeast-1 inactive, RE007 growth inh inactive and Pf growth 48h inactive.
For c1ccc(Nc2ccccn2)nc1 the results were Pf growth 96h inactive, SARS PLpro yeast-1 inactive, RE007 growth inh inactive, Pf growth 48h inactive and NS1 function inh inactive.
Screening O=C(CCCOc1ccccc1)N1CCN(c2ccccc2)CC1 returned Pf growth 96h inconclusive, SARS PLpro yeast-1 inactive, RE007 growth inh inactive and NS1 function inh inactive.
O=C(Nc1ccc(Cl)cc1)N(CCCN1CCOCC1)Cc1cccs1 was read as Pf growth 96h inconclusive, SARS PLpro yeast-1 inconclusive, RE007 growth inh inactive, NS1 function inh inactive and SARS PLpro yeast-2 inactive.
Screening Cc1nc2ccc3nc(NC(=O)c4ccc5c(c4)OCCO5)sc3c2s1 returned SARS PLpro yeast-1 inactive, RE007 growth inh inactive, Pf growth 48h inactive and NS1 function inh inactive.
For Cc1ccccc1OCCOC(=O)c1cc(S(=O)(=O)N2CCCCC2)ccc1N1CCOCC1 the results were Pf growth 96h inconclusive, SARS PLpro yeast-1 10µM, RE007 growth inh inactive, Pf growth 48h 13µM and SARS PLpro yeast-2 inconclusive.
